Measurements reported in the supplement of paper PMC7669877.
± gives the uncertainty stated by the source.

These compounds were tested on Candidatus Liberibacter solanacearum in potato hairy roots (assay: relative CLso titer (% of untreated control); higher = less inhibition of bacterial titer). Conditions: 10 µM; 72 h.
Protocol: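 Primary screen of ~220 Spectrum collection (MicroSource) compounds at 10 µM (0.1% DMSO) on Candidatus Liberibacter solanacearum-infected potato hairy roots in multi-well plates (Gamborg B-5 medium, vacuum infiltrated, 21 °C, dark, 72 h). CLso titer was measured by qPCR of 16S rDNA normalised to potato RPL2 (2^-ddCq), pairwise-standardised against untreated controls, averaged over two biological replicates and expressed as % of untreated.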
For COc1cccc2c1C(=O)c1c(O)c3c(c(O)c1C2=O)C[C@@](O)(C(C)=O)C[C@@H]3O[C@H]1C[C@H](N)[C@H](O)[C@H](C)O1, the “relative CLso titer” value was 202 ± 6.5%. With CC[C@H]1OC(=O)[C@H](C)[C@@H](O[C@H]2C[C@@](C)(OC)[C@@H](O)[C@H](C)O2)[C@H](C)[C@@H](O[C@@H]2O[C@H](C)C[C@H](N(C)C)[C@H]2O)[C@](C)(O)C[C@@H](C)C(=O)[C@H](C)[C@@H](O)[C@]1(C)O the “relative CLso titer” value was 197 ± 120%. In the case of CCN(CC)CCOC(=O)C1(C2CCCCC2)CCCCC1, the “relative CLso titer” value is reported as 90.3 ± 40%. With CC(=O)O[C@]1(C(C)=O)CC[C@H]2[C@@H]3C=C(Cl)C4=CC(=O)[C@@H]5C[C@@H]5[C@]4(C)[C@H]3CC[C@@]21C the “relative CLso titer” value was 114 ± 4.7%. For NS(=O)(=O)c1cc2c(cc1Cl)N=CNS2(=O)=O, the “relative CLso titer” value was 31 ± 2.7%. For CN(C)/N=N/c1[nH]cnc1C(N)=O, the “relative CLso titer” value was 84.5 ± 19%. For CC(C)(Sc1cc(C(C)(C)C)c(O)c(C(C)(C)C)c1)Sc1cc(C(C)(C)C)c(O)c(C(C)(C)C)c1, the “relative CLso titer” value was 102 ± 13%. In the case of Oc1c(Cl)cc(Cl)cc1Sc1cc(Cl)cc(Cl)c1O, the “relative CLso titer” value is reported as 55.8 ± 6.5%. In the case of CCOC(=O)[C@H](CCc1ccccc1)N[C@@H](C)C(=O)N1CCC[C@H]1C(=O)O, the “relative CLso titer” value is reported as 135 ± 34%. CC(=O)OCC1=C(C(=O)O)N2C(=O)[C@@H](NC(=O)CSc3ccncc3)[C@H]2SC1 was tested, and the “relative CLso titer” value was 70.6 ± 0.88%. For O=C(O)c1cc(-c2ccc(F)cc2F)ccc1O, the “relative CLso titer” value was 115 ± 58%. CC(NCCc1ccc(O)cc1)C(O)c1ccc(O)cc1 (stereo not given) was tested, and the “relative CLso titer” value was 82.6 ± 20%. With CCS(=O)(=O)CCn1c([N+](=O)[O-])cnc1C the “relative CLso titer” value was 116 ± 0.28%. In the case of C[C@]12CC[C@@H]3c4ccc(O)cc4CC[C@H]3[C@@H]1CC[C@@H]2OC(=O)CCC1CCCC1, the “relative CLso titer” value is reported as 150 ± 44%. With NS(=O)(=O)c1cc(C2(O)NC(=O)c3ccccc32)ccc1Cl (stereo not given) the “relative CLso titer” value was 58.5 ± 3.2%. With CC1(C)OC(=O)C(OCC2CC2)=C1c1ccc(S(C)(=O)=O)cc1 the “relative CLso titer” value was 53.8 ± 6.5%. For C[C@H]1c2cccc(O)c2C(=O)C2=C(O)[C@]3(O)C(=O)C(C(N)=O)=C(O)[C@@H](N(C)C)[C@@H]3[C@@H](O)[C@@H]21, the “relative CLso titer” value was 125 ± 12%. With O=C(Oc1ccccc1C(=O)O)c1ccccc1O the “relative CLso titer” value was 124 ± 42%. CN(C)CCOC(c1ccccc1)c1ccccc1.Cn1c(=O)c2[nH]c(Cl)nc2n(C)c1=O was tested, and the “relative CLso titer” value was 127 ± 74%. With O=C(O)CN1C(=O)c2cccc3cccc(c23)C1=O the “relative CLso titer” value was 145 ± 46%. With CN(C)c1cnccn1 the “relative CLso titer” value was 120 ± 27%. CNC(=C[N+](=O)[O-])NCCSCc1ccc(CN(C)C)o1 was tested, and the “relative CLso titer” value was 109 ± 2.3%. With Cc1ccc(C(=O)Nc2ccc(S(=O)(=O)O)c3cc(S(=O)(=O)O)cc(S(=O)(=O)O)c23)cc1NC(=O)c1cccc(NC(=O)Nc2cccc(C(=O)Nc3cc(C(=O)Nc4ccc(S(=O)(=O)O)c5cc(S(=O)(=O)O)cc(S(=O)(=O)O)c45)ccc3C)c2)c1 the “relative CLso titer” value was 141 ± 37%. In the case of C[C@H]1O[C@H](O[C@H]2[C@H](O)[C@@H](O)[C@@H](O[C@H]3[C@H](O)[C@@H](O)C(O)O[C@@H]3CO)O[C@@H]2CO)[C@H](O)[C@@H](O)[C@@H]1N[C@H]1C=C(CO)[C@@H](O)[C@H](O)[C@H]1O (stereo not given in full), the “relative CLso titer” value is reported as 135 ± 70%. In the case of NCCCCCC(=O)O, the “relative CLso titer” value is reported as 39.2 ± 4.1%. With CC(=O)OCC(=O)[C@H]1CC[C@H]2[C@@H]3CCC4=CC(=O)CC[C@]4(C)[C@H]3CC[C@]12C the “relative CLso titer” value was 104 ± 18%. N=C(NCCCCCCNC(=N)NC(=N)Nc1ccc(Cl)cc1)NC(=N)Nc1ccc(Cl)cc1 was tested, and the “relative CLso titer” value was 89.5 ± 36%. For CCC[C@@H]1C[C@@H](C(=O)N[C@@H]([C@H]2O[C@H](SC)[C@H](O)[C@@H](O)[C@H]2O)[C@H](C)Cl)N(C)C1, the “relative CLso titer” value was 80.1 ± 32%. In the case of CC1=C(/C=C/C(C)=C/C=C/C(C)=C\C(=O)O)C(C)(C)CCC1, the “relative CLso titer” value is reported as 80.8 ± 13%. In the case of CCN(CC)C(=O)N1CCN(C)CC1, the “relative CLso titer” value is reported as 106 ± 9.8%. In the case of C[N+](C)(C)CCOC(N)=O, the “relative CLso titer” value is reported as 41.99 ± 0.24%. CCCCCCCCCCCCCCCC(=O)OC[C@@H](NC(=O)C(Cl)Cl)[C@H](O)c1ccc([N+](=O)[O-])cc1 was tested, and the “relative CLso titer” value was 79.3 ± 10%. With COc1ccc(CNc2nc(N3CCC[C@H]3CO)ncc2C(=O)NCc2ncccn2)cc1Cl the “relative CLso titer” value was 110 ± 46%. In the case of CCCCNc1cc(C(=O)O)cc(S(N)(=O)=O)c1Oc1ccccc1, the “relative CLso titer” value is reported as 105 ± 14%. For CC1(C)S[C@@H]2[C@H](NC(=O)C(C(=O)O)c3ccccc3)C(=O)N2[C@H]1C(=O)O (stereo not given in full), the “relative CLso titer” value was 43.3 ± 14%. For COC1=CC(=O)C[C@@H](C)[C@]12Oc1c(Cl)c(OC)cc(OC)c1C2=O, the “relative CLso titer” value was 67.3 ± 13%. In the case of C[n+]1cc2c3c(ccc2c2ccc4cc5c(cc4c21)OCO5)OCO3, the “relative CLso titer” value is reported as 86.7 ± 34%. For CO[C@@]1(NC(=O)Cc2cccs2)C(=O)N2C(C(=O)O)=C(COC(N)=O)CS[C@@H]21, the “relative CLso titer” value was 130 ± 27%. For COC(=O)Nc1nc2cc(C(=O)c3ccccc3)ccc2[nH]1, the “relative CLso titer” value was 84 ± 10%. For O=C1NS(=O)(=O)c2ccccc21, the “relative CLso titer” value was 73.2 ± 19%.
